Bioassay records: PubChem BioAssay, National Center for Advancing Translational Sciences (NCATS)
Shiga inhibitor: Shiga toxin inhibition; Vero cells, Shiga toxin protein synthesis inhibition reporter; inhibition, % at 38.7 µM; 290,000 compounds, 9.2% hits; in the data active means inhibition mostly above about 28%, no sharp cut-off; inactive means mostly below about 43%; further: 0% is about no effect
RE007 growth inh: less growth of the S. pombe RE007 Vpr strain | S. pombe RE007 Vpr strain, BacTiter-Glo ATP luminescence, 24 h | Potency, µM (highest dose often 92.2 µM), for the others: at the highest dose activity change, negative = less growth, hits mostly inhibitors | 360,000 compounds, 0.21% hits | AID 651644; active means well fitted falling curve with a large enough effect; inconclusive means small, poorly fitted or top-dose-only effect; inactive means no such curve, though single readings can be large or run the other way; further: potency means the concentration at half of the fitted maximal effect; on the % scale 0 is the no-effect control and ±100 the full control effect; nearly all actives have a fitted effect of over 50% in size
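Fission yeast strain RE007, carrying one chromosomally integrated HIV-1 vpr copy, was seeded at OD 0.01 in PMG+AL medium with 23 nL pinned compound. After 24 h at 30 °C and 99% humidity, viability was read by BacTiter-Glo luminescence.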
LmPK inhibitor: blocks Leishmania mexicana pyruvate kinase activity; AID 1721; 290,000 compounds, 0.37% hits; Potency, µM (highest dose often 57.5 µM), for the others: at the highest dose activity change, negative = inhibition, actives largely listed as inhibitors; purified LmPK, Kinase-Glo ATP luminescence, 1 h; Q27686; further: potency means the concentration at half of the fitted maximal effect; on the % scale 0 is the no-effect control and ±100 the full control effect
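Pyruvate kinase activity monitored as ATP production (luciferase luminescence). Conditions: 0.1 nM enzyme, 0.5 mM PEP, 0.1 mM ADP, 1 h, RT; normalized against uninhibited and no-enzyme wells.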
FBPA Giardia inh: inhibitors of Giardia lamblia fructose-1,6-bisphosphate aldolase; purified Giardia FBPA; Potency, µM (top dose mostly 59.6 µM), for the others: top-dose activity, negative = inhibition, most hits filed as inhibitors; 290,000 compounds, 0.71% hits; AID 2451; further: potency means the concentration at half of the fitted maximal effect; on the % scale 0 is the no-effect control and ±100 the full control effect; nearly all actives have a fitted effect of over 55% in size
Target sequence (A8B2U2 whole entry, looked up): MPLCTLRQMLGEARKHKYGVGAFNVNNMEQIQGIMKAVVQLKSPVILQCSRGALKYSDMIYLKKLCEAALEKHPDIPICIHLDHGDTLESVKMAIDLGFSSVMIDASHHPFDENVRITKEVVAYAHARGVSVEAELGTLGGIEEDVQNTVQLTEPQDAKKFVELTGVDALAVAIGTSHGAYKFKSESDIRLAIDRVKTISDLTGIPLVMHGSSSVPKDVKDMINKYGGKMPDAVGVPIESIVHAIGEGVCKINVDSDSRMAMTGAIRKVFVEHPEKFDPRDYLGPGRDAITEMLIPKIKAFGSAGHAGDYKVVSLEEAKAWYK
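40 nM FBPA preincubated 10 min at RT with compound (up to 57.5 uM final), then substrate plus GAPDH/TPI/NAD/arsenate coupling and diaphorase/resazurin added. Fluorescence read after 20 min at RT, 525/598 nm.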
Cycloheximide cs: counter-screen hit for Shiga toxin inhibitors, cycloheximide. 300,000 compounds, 12% hits. AID 2314. cell reporter, cycloheximide protein synthesis inhibition counterscreen. max response, %; in the data active means max response mostly above about 13%, no sharp cut-off; inactive means mostly below about 14%; further: read at 38.3 µM for the half of the compounds with a filed dose; 0% is about no effect
Tb PYK inh: blocks Trypanosoma brucei pyruvate kinase | Q57TT1 | TbPYK enzyme, Kinase-Glo Plus ATP luminescence, 45 min | Potency, µM (series often up to 76.8 µM), without a hit: top-dose activity, negative = inhibition, hits mostly inhibitors | 410,000 compounds, 0.12% hits | AID 624173; further: potency means the concentration at half of the fitted maximal effect; on the % scale 0 is the no-effect control and ±100 the full control effect; nearly all actives have a fitted effect of over 50% in size
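Enzyme and substrate buffer are dispensed first and compound is pin-transferred. ADP at 130 uM final then starts the reaction, which runs 45 min at room temperature. Detection reagent is added for 10 min before luminescence is imaged.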
* marks the source's active call; other numbers are inactive results; u = inconclusive; x = no result shown; [ ] = remark or other dose. Shown is part of a subset that was picked to be rich in hits. Unless noted, the call rests on the fitted dose curve; in most records, active means well fitted curve in the direction sought with a large enough effect; inconclusive means small, poorly fitted or top-dose-only effect, or another doubt; inactive means no such curve, though single readings can be large; an effect the other way counts as inactive or inconclusive.

SMILES	Shiga inhibitor	RE007 growth inh	LmPK inhibitor	FBPA Giardia inh	Cycloheximide cs	Tb PYK inh
COCCCN=Cc1c(-c2ccccc2)[nH]n(-c2nc3ccccc3s2)c1=O	42.5	-15.5%	1.3%	-1.1%	16.2*	0.8%
Cc1cn2c(=O)cc(COc3ccccc3NC(=O)c3ccc(Cl)cc3)nc2s1	x	x	x	x	x	1.2%
O=C(Nc1sc2c(c1C(=O)Nc1cccc(Cl)c1)CCCC2)c1cccs1	-5.2	x	x	x	-5.6	u
Cc1ccc2nc(-c3ccc(N4C(=N)SC5CS(=O)(=O)CC54)cc3)sc2c1 (stereo unspecified)	126.3*	13.0%	1.0%	-0.4%	46.4*	-1.0%
CC(=O)c1ccc(NC2=NCCCS2)cc1	9.7	-22.1%	5.0%	6.5%	15.2	-7.0%
O=c1c(-c2cc(F)cc(F)c2)nc2cncnc2n1Cc1ccc(F)cc1	x	x	x	-3.5%	x	3.8%
N#C/C(=C\c1ccc(-c2ccccc2[N+](=O)[O-])o1)C(N)=O	3.9	5.0%	5.5%	u	-0.7	-4.4%
Cc1ccc(S(=O)(=O)CCC(=O)Nc2nnc(-c3cccs3)o2)cc1	x	9.3%	x	x	x	-3.0%
N/C(=N/OC(=O)c1cccc([N+](=O)[O-])c1)c1cccc([N+](=O)[O-])c1	24.8	-5.0%	1.1%	1.0%	-5.5	-3.4%
CCN=c1scc(-c2ccccc2)n1/N=C/c1ccccn1	78.0*	-7.8%	-7.0%	2.8%	41.2*	-5.7%
O=[N+]([O-])c1ccc(N2CCN(c3nc(-c4ccc(Cl)cc4)cs3)CC2)cc1	-15.3	1.0%	4.4%	-1.1%	-1.5	-5.4%
O=C(Cn1cc(C(=O)C2CC2)c2ccccc21)NCc1ccccc1	52.7*	-0.4%	11.8%	0.0%	34.4*	-4.8%
O=c1cc(-c2cc(O)c(O)c([C@@H]3O[C@H](CO)[C@@H](O)[C@H](O)[C@H]3O)c2)oc2cc(O[C@@H]3O[C@H](CO)[C@@H](O)[C@H](O)[C@H]3O)cc(O)c12	-6.9	x	x	-13.8%	8.3	x
CS(=O)(=O)c1ccc2nc(NC(=O)c3cccc([N+](=O)[O-])c3)sc2c1	75.4*	-23.3%	-9.4%	-27.2%	30.8*	-4.2%
Cc1ccc(C(=O)N/C(=C\c2ccc(-c3ccccc3[N+](=O)[O-])o2)C(=O)NCCN(C)C)cc1	18.2	6.7%	-8.9%	5.01µM*	12.5*	-1.1%
COc1ccc(NC(=O)n2ncc3cc(Cl)ccc32)cc1OC	55.8*	-16.1%	4.6%	-9.9%	46.6*	-18.1%
N#CC(Cc1ccc(OC(F)F)cc1)c1nc2ccccc2[nH]1 (stereo unspecified)	65.9*	-16.9%	u	0.5%	26.3*	-2.2%
Fc1ccccc1Nc1nc(Cl)nc(Cl)n1	-13.4	2.6%	-10.4%	-36.1%	-5.7	-18.8%
COc1cc(OC)cc(C(=O)OCC(=O)NCc2ccco2)c1	x	4.6%	x	x	x	-1.4%
Cc1nnc(NC(=O)c2ccc(S(=O)(=O)C(F)F)cc2)s1	36.4	0.7%	0.7%	0.1%	27.2*	-6.7%
N/C(=N/OC(=O)c1ccccc1Cl)c1ncc([N+](=O)[O-])s1	68.5*	u	-9.1%	-7.8%	35.0*	-0.5%
CCN1/C(=C/C(C)=C/c2sc3ccccc3[n+]2CC)Sc2ccccc21	-21.1	7.08µM*	-14.0%	-7.7%	-8.8	u
CC(C)c1ccc(S(=O)(=O)N2CCN(Cc3cccc(F)c3)CC2)cc1	x	x	x	x	x	15.2%
O=C(CSc1ncnc2c1cnn2-c1ccccc1)NC1CCCC1	x	-19.1%	x	x	x	-16.0%
C/C(CC(=O)Nc1ccccc1Br)=N\NC(=O)C(=O)N1CCCC1	-4.4	7.1%	-1.9%	11.0%	7.5	1.8%
SMILES	Shiga inhibitor	RE007 growth inh	LmPK inhibitor	FBPA Giardia inh	Cycloheximide cs	Tb PYK inh
O=C(Nc1ccccc1C(F)(F)F)c1cnccn1	-20.2	-2.6%	5.9%	6.7%	1.8	-1.2%
CCCN1CCN(CCCNC(=O)C2CCCN(c3nc4ccc(OCC)cc4s3)C2)CC1 (stereo unspecified)	12.3	-3.7%	-3.3%	9.2%	0.3	0.0%
Cc1csc(Nc2ccc(Cl)cc2)n1	72.8*	u	2.0%	-8.4%	23.8*	-5.4%
Cc1ccc(Nc2nc(-c3cccnc3)cs2)cc1C	96.3*	0.2%	-4.8%	6.4%	50.6*	-3.3%
N#Cc1nc(-c2ccc(Cl)cc2)oc1NCc1ccco1	91.0*	3.8%	0.1%	-0.2%	27.8*	-10.3%
Cc1ccc(SCC(=O)Nc2ccc(O)c(-c3nc4cc(C)ccc4o3)c2)cc1	x	x	x	x	x	-7.0%
CN(C)CCCN1C(=O)c2oc3ccccc3c(=O)c2C1c1cccs1 (stereo unspecified)	23.8*	-25.2%	-2.9%	-4.3%	22.0*	-13.9%
CCC(C(=O)Nc1nnc(-c2ccco2)s1)c1ccccc1 (stereo unspecified)	-27.9	-12.9%	3.2%	4.2%	-2.3	3.8%
O=C(N/N=C/C=C/c1ccccc1)c1cccnc1	29.9*	12.6%	-12.2%	u	-1.2	2.8%
Cc1cccc(CNC(=O)CCCN2C(=O)CCn3nc(-c4cccn4C)cc32)c1	x	x	x	x	x	-0.3%
CN(C)c1ccc(NC(=S)NCC2CCCO2)cc1 (stereo unspecified)	38.6*	-13.9%	1.2%	-3.3%	41.7*	-1.3%
N#C/C(C(=O)N1CCOCC1)=C1\Nc2ccccc2S1	64.1*	-18.9%	-7.9%	-11.1%	34.6*	-11.3%
CN(C(=O)c1ccco1)c1nc2c(s1)CCCC2	41.7*	u	25.1µM*	-1.2%	31.3*	-18.0%
Cc1ccn2cc(-c3ccc4c(c3)NC(=O)CO4)nc2c1	75.2*	-5.3%	-4.4%	u	31.9	1.2%
Cc1cc([N+](=O)[O-])c(C)cc1-c1ccc(/C=N/NC(=O)Cn2nnnc2N)o1	50.7	-3.7%	-18.9%	-14.0%	-0.4	0.0%
CSc1ccccc1OCc1cc(C(=O)N2CCN(C3CCCC3)C(=O)C2)no1	41.0*	-17.3%	-5.6%	x	54.2*	u
CCn1c2cc(C)sc2c2cnn(Cc3ccccc3F)c(=O)c21	-4.5	x	x	x	16.4	x
CC(=O)NCCc1nc2ccccc2[nH]1	-3.3	-2.7%	6.2%	-9.7%	0.1	4.0%
CC(C)Sc1nc(N)c2c3c(sc2n1)CN(C)CC3	20.7	-4.3%	-3.2%	-16.6%	15.6*	4.8%
CC(C)=CCN1CCN(Cc2cnc(C)s2)CC1CCO (stereo unspecified)	69.7*	18.4%	4.3%	-23.3%	43.1*	2.3%
Cc1cc(C(=O)Nc2ccc(Cl)cc2)n(-c2ccccc2)n1	31.0	3.1%	4.1%	18.1%	19.2*	-10.8%
Cc1nc2nc(NC(=O)c3cccc(Cl)c3)[nH]n2c(=O)c1Cc1ccccc1	x	x	x	x	x	2.9%
Cc1ccc(-n2ncc3c(=O)n(CC(N)=O)cnc32)cc1C	17.0	7.5%	-0.4%	-3.4%	7.2	3.1%
CCOC(=O)c1cnc(NCc2ccc(OC)cc2OC)c2ccccc12	x	x	x	x	x	5.1%
COc1ccc(-c2nnc(NC(=O)Cc3ccccc3)s2)c(OC)c1	11.6	-4.7%	2.0%	6.6%	-1.5	6.4%
CCCn1c(-c2ccc(F)cc2)nc2c(NCCCN3CCCCC3C)nc(C)nc21 (stereo unspecified)	x	x	x	0.6%	x	x
O=C1C(=C(c2ccccc2)c2ccccc2)Nc2ccccc21	3.3	-18.1%	-5.3%	-17.1%	4.4	1.6%
